# Legend:
# Assay in all cases: thermal shift delta Tm vs DMSO control; higher = stronger stabilization (binding)
# Details in all cases: 12.5 µM; protein concentration 2 µM
# [1] = system: LOC_OS01G57100-cb003
# Outline: (§1)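 Compounds dissolved in DMSO were added to purified rice kinase domain constructs, which had been expressed in E. coli, for differential scanning fluorimetry. Each well held 19.5 μl of 2 μM kinase in 100 mM potassium phosphate pH 7.5, 150 mM NaCl, 10% glycerol and 5 × SYPRO Orange. Fluorescence was followed from 25°C to 95°C at a rate of 0.05°C/s. Shifts in Boltzmann-fitted melting temperature are triplicate means relative to DMSO-only protein.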
# [2] = system: LOC_OS01G60330-cb001
# Outline: as §1
# [3] = system: LOC_OS01G60700-cb002
# Outline: as §1
# [4] = system: LOC_OS01G63280-cb003
# Outline: as §1
# [5] = system: LOC_OS01G67340-cb003
# Outline: as §1
# [6] = system: LOC_OS01G70970-cb002
# Outline: as §1
# [7] = system: LOC_OS02G07810-cb001
# Outline: as §1
# [8] = system: LOC_OS02G08530-cb003
# Outline: as §1
# [9] = system: LOC_OS02G14120-cb001
# Outline: as §1
# [10] = system: LOC_OS02G17970-cb001
# Outline: as §1
# [11] = system: LOC_OS02G45750-cb003
# Outline: as §1
# [12] = system: LOC_OS02G54510-cb004
# Outline: as §1
# [13] = system: LOC_OS03G04050-cb001
# Outline: as §1
# [14] = system: LOC_OS03G12390-cb001
# Outline: as §1
# [15] = system: LOC_OS03G27990-cb004
# Outline: as §1
# [16] = system: LOC_OS03G50450-cb001
# Outline: as §1
# [17] = system: LOC_OS03G50810-cb003
# Outline: as §1
# [18] = system: LOC_OS04G35114-cb001
# Outline: as §1
# [19] = system: T1, LOC_OS04G38480-cb003
# T1 sequence (whole entry): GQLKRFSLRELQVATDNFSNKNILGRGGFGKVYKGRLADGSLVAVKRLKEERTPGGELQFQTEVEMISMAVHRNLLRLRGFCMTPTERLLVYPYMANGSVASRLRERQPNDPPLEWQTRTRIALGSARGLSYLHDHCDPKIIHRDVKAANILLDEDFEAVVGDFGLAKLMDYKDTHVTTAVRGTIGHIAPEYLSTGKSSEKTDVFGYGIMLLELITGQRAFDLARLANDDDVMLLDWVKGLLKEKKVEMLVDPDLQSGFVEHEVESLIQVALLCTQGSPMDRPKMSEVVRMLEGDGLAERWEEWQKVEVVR
# Outline: as §1
# [20] = system: T2, LOC_OS04G41100-cb001
# T2 sequence (whole entry): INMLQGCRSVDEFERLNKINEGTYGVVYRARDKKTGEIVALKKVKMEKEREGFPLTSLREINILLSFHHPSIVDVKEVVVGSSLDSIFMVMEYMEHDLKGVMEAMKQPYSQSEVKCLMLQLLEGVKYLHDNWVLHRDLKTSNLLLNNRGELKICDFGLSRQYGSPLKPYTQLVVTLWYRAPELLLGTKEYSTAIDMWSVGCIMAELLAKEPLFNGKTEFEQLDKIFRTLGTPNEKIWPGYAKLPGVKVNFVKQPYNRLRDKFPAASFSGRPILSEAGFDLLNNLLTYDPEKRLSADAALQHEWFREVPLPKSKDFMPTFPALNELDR
# Outline: as §1
SMILES,thermal shift delta Tm [1],thermal shift delta Tm [2],thermal shift delta Tm [3],thermal shift delta Tm [4],thermal shift delta Tm [5],thermal shift delta Tm [6],thermal shift delta Tm [7],thermal shift delta Tm [8],thermal shift delta Tm [9],thermal shift delta Tm [10],thermal shift delta Tm [11],thermal shift delta Tm [12],thermal shift delta Tm [13],thermal shift delta Tm [14],thermal shift delta Tm [15],thermal shift delta Tm [16],thermal shift delta Tm [17],thermal shift delta Tm [18],thermal shift delta Tm [19],thermal shift delta Tm [20]
Cn1cc(-c2ccc3ncc(Cc4ccc5ncccc5c4)n3n2)cn1,0.9 °C,1.91 °C,0.96 °C,0.15 °C,0.76 °C,0.25 °C,1.07 °C,1.43 °C,2.22 °C,0.32 °C,0.5 °C,0.06 °C,0.32 °C,-0.22 °C,0.07 °C,0.05 °C,0.44 °C,2.6 °C,1.45 °C,0.07 °C
COc1ccc(COc2cc3oc(=O)c4cc(C(C)O)ccc4c3cc2OC)cc1 (stereo not given) [Palomid 529 (P529)],2.39 °C,1.07 °C,1.23 °C,0.19 °C,0.25 °C,0.51 °C,0.98 °C,1.87 °C,1.04 °C,0.5 °C,-0.8 °C,0.29 °C,0.37 °C,-0.47 °C,0.35 °C,0.19 °C,0.52 °C,0.78 °C,1.4 °C,0.32 °C
O=c1c(-c2ccc(O)cc2)coc2cc(O)cc(O)c12 [Genistein],-0.59 °C,0.72 °C,1.28 °C,0.16 °C,-0.02 °C,0.33 °C,0.97 °C,1.28 °C,-1.28 °C,1.58 °C,-0.47 °C,-0.37 °C,-0.01 °C,1.8 °C,0.92 °C,0.14 °C,0.36 °C,-1.3 °C,-1.76 °C,-0.75 °C
CC1(C)OCCn2c1nc1c(N3CCOCC3)nc(-c3cnc(N)nc3)nc12,-0.05 °C,5.04 °C,0.81 °C,-0.02 °C,0.53 °C,1.29 °C,0.49 °C,1.45 °C,0.72 °C,0.78 °C,-0.63 °C,0.42 °C,0.09 °C,-0.14 °C,0.19 °C,0.18 °C,0.33 °C,0.39 °C,0.75 °C,-0.13 °C
Cn1c2ccccc2c2c3c(c4c5ccccc5n(CCC#N)c4c21)CNC3=O,2.09 °C,2.57 °C,-1.36 °C,1.14 °C,4.81 °C,3.29 °C,2.07 °C,5.99 °C,9.45 °C,3.31 °C,5.83 °C,0.92 °C,0.61 °C,2.98 °C,1.85 °C,1.84 °C,6.02 °C,11.6 °C,2.74 °C,0.46 °C
O=C(Nc1nc2cccc(-c3ccc(CN4CCS(=O)(=O)CC4)cc3)n2n1)C1CC1 [Filgotinib (GLPG0634)],1.32 °C,2.66 °C,0.53 °C,0.12 °C,0.43 °C,0.37 °C,0.52 °C,0.93 °C,2.91 °C,0.47 °C,1.04 °C,0.58 °C,0.6 °C,0.31 °C,0.64 °C,1.73 °C,0.86 °C,1.37 °C,1.66 °C,0.6 °C

# Source: the supplement of paper PMC9694430
